Here are results for 5 compounds from PubChem BioAssay AID540259 (Broad Institute, 2011).

Entries with a potency or affinity are not part of this list. The source made the active and inactive calls.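 The calls were made as follows: active = cell killing, meaning signal decrease, with fitted half-maximal dose at or below ten times the top valid tested dose; inconclusive = poor fit, or flat curve with 30 to 70% signal loss; inactive = the rest.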

A short description of this assay: ATP-based viability loss in HeLa cells – cell-based, CellTiter-Glo luminescence, cherry-pick samples, cytotoxicity control for MITF activator project, dose response (AID 540259).

As for `CC(Cc1ccccc1)/[N+]([O-])=C\c1ccc(C(F)(F)F)cc1` (stereo not given), the compound was called inactive.

With `O=C1C(=O)N(c2ccccc2)P(=O)(N(CCCl)CCCl)N1c1ccccc1`, the result was inactive.

For `Cc1nn(CC(C)C)c(Cl)c1C(=O)NC1CCC(C)CC1` (stereo not given), the compound was classed as inactive.

In the case of `COc1ccc(-c2cc(=NCCC(=O)O)c3cc(C)ccc3o2)cc1`, the result was inactive.

As to `CN1C(=O)NC(=O)C(C)(C2=CCCCC2)C1=O` (stereo not given), the compound was called inactive.
